Measured values taken from PubChem BioAssay (EPA / NIEHS).
Inconclusive results are not listed. The source made the active and inactive calls. Rule for the calls, unless noted: active = hit-call score of the fitted dose curve at least 0.9, where 1 is the maximum; inactive = score below 0.9.

What was measured:
[1] = target: Retinoic acid receptor alpha (Homo sapiens) (UniProt P10276); test: ATG_DR5_RAR_CIS: Attagene CIS-FACTORIAL HepG2 Assay for human Retinoic Acid Receptor Alpha (RARE), DR5 submotif (AID 2282934); conditions: HepG2 Attagene cis-factorial RARE DR5 reporter, mRNA; actives raise or lower the signal
Chain of Retinoic acid receptor alpha (Homo sapiens) (P10276 whole entry, looked up): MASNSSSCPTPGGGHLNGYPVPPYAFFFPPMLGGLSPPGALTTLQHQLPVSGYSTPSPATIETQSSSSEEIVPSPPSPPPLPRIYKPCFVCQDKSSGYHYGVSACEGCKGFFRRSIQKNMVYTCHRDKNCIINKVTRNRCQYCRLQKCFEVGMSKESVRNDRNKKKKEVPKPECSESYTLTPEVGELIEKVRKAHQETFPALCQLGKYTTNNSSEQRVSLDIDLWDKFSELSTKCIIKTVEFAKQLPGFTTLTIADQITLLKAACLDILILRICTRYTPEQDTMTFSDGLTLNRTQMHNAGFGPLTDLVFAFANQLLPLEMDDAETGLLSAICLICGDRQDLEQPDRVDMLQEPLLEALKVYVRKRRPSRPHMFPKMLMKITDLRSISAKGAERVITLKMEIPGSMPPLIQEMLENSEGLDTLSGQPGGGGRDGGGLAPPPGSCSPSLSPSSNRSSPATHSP
Method in brief: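 Reporter transcripts from a DR5-regulated unit, measured via RT-PCR plus capillary electrophoresis, reflect endogenous RAR activity in transiently transfected human HepG2 liver cells. Exposure lasted 24 h; gain or loss of signal scored against DMSO.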

[2] = ATG_GLI_CIS: Attagene CIS-FACTORIAL HepG2 Assay for human Zinc Finger Protein GLI1 (AID 2282945); conditions: HepG2, Attagene cis-factorial reporter mRNA, GLI element; actives raise or lower the signal
Method in brief: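 Bidirectional curve fits relative to DMSO, using reporter mRNA levels from RT-PCR plus capillary electrophoresis. Cells were HepG2 transiently carrying cis-regulated reporter constructs, harvested 24 h after dosing.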

[3] = ATG_GRE_CIS: Attagene CIS-FACTORIAL HepG2 Assay for human Glucocorticoid Response Elements (GRE) (AID 2282947); conditions: HepG2 GRE cis-reporter, Attagene multiplex mRNA; actives raise or lower the signal
Method in brief: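 Multiplexed cis-reporter mRNA induction, HepG2, 24 h post-dose. RT-PCR, FAM-labelled, HpaI-digested amplicons by CE. Bidirectional fit vs DMSO.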

[4] = ATG_GAL4_TRANS: Attagene TRANS-FACTORIAL HepG2 Assay for GAL4 (Internal Marker) (AID 2282976; active = hit-call score of the fitted dose curve at least 0.9, where 1 is the maximum); conditions: HepG2 Attagene TRANS GAL4 internal marker reporter
Method in brief: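 RT-PCR/capillary electrophoresis readout of reporter mRNA. HepG2, transient MRTU transfection (GAL4-UAS reporters), 24 h compound exposure. Background-control endpoint, positive direction vs DMSO baseline.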

[5] = target: Hepatocyte nuclear factor 4-alpha (Homo sapiens) (UniProt P41235); test: ATG_HNF4a_TRANS: Attagene TRANS-FACTORIAL HepG2 Assay for human Hepatocyte Nuclear Factor 4 alpha (HNF4a) (AID 2282982; active = hit-call score of the fitted dose curve at least 0.9, where 1 is the maximum); conditions: HepG2 HNF4a transactivation reporter, mRNA readout
Chain of Hepatocyte nuclear factor 4-alpha (Homo sapiens) (P41235 whole entry, looked up): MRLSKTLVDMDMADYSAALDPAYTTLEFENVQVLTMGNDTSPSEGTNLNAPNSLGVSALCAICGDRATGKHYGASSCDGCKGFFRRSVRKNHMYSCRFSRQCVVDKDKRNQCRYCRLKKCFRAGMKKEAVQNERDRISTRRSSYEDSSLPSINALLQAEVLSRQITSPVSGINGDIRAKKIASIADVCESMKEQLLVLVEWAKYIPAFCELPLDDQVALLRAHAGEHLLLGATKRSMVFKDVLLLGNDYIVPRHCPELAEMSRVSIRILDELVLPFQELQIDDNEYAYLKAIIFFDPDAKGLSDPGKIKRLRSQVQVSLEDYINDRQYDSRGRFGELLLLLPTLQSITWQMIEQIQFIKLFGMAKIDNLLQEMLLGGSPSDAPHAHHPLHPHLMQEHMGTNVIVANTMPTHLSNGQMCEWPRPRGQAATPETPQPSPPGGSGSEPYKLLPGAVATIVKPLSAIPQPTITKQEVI
Method in brief: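 Multiplexed reporter assay: transfected HepG2, 24 h exposure, total RNA → oligo(dT) RT → PCR → 6-FAM extension → HpaI digest → CE fluorescence. DMSO = negative control.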

[6] = ATG_M_32_TRANS: Attagene TRANS-FACTORIAL HepG2 Assay for M32 Transcription Factor (Internal Marker) (AID 2282984; active = hit-call score of the fitted dose curve at least 0.9, where 1 is the maximum); conditions: HepG2 Attagene TRANS M32 internal marker reporter
Method in brief: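 Cell-based TRANS-format assay in HepG2: exogenous chimeric GAL4 reporter units transiently expressed, compounds applied 24 h. Reporter mRNA detected by RT-PCR plus capillary electrophoresis; this readout is an internal background marker.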

[7] = target: Transcriptional activator Myb (Homo sapiens) (UniProt P10242); test: ATG_Myb_CIS: Attagene CIS-FACTORIAL HepG2 Assay for human Myeloblastosis (Myb) Proto-Oncogene Transcription Factor (AID 2282986); conditions: HepG2 Attagene CIS-FACTORIAL Myb reporter transcription; actives raise or lower the signal
Chain of Transcriptional activator Myb (Homo sapiens) (P10242 whole entry, looked up): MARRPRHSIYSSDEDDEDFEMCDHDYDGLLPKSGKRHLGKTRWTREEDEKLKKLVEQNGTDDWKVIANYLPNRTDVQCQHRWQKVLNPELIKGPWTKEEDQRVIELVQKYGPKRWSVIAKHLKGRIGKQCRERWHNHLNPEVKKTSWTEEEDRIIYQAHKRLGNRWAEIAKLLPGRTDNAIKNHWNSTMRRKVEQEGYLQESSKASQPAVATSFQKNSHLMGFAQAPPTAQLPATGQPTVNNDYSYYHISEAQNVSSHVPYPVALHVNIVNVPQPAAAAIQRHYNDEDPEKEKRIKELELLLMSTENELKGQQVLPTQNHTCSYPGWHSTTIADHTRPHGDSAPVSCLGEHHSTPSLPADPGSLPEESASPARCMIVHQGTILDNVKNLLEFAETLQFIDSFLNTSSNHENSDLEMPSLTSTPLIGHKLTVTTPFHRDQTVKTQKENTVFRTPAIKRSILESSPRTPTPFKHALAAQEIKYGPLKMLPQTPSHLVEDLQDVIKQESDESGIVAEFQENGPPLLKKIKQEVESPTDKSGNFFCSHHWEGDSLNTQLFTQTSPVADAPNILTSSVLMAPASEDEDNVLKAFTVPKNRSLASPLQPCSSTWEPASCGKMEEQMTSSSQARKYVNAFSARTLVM
Method in brief: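 Reporter transcript levels, quantified by fluorescent RT-PCR and capillary electrophoresis, serve as the read-out. Transfected HepG2 cells carrying cis-promoter reporter units are dosed for 24 hours, and curves are fitted bidirectionally against DMSO controls.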

[8] = target: Nuclear respiratory factor 1 (Homo sapiens) (UniProt Q16656); test: ATG_NRF1_CIS: Attagene CIS-FACTORIAL HepG2 Assay for human Nuclear Respiratory Factor 1 (NRF1) Orphan Gene (AID 2282987); conditions: HepG2 NRF1 cis-element reporter, Attagene multiplex; actives raise or lower the signal
Chain of Nuclear respiratory factor 1 (Homo sapiens) (Q16656 whole entry, looked up): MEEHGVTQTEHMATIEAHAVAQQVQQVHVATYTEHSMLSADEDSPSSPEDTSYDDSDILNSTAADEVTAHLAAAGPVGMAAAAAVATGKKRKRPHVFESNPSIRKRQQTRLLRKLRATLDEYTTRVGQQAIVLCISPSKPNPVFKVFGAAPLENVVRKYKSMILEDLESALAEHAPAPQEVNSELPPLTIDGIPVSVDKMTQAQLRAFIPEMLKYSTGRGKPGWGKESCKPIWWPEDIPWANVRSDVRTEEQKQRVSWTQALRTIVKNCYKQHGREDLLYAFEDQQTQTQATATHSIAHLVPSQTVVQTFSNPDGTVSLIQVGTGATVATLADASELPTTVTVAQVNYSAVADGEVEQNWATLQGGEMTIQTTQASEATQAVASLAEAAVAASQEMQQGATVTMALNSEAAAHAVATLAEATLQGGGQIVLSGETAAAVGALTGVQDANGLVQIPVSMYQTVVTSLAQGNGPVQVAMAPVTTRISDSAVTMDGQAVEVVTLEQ
Method in brief: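 Multiplexed cis-reporter assay, HepG2 cells, 24 h treatment. Total RNA → oligo(dT) RT → PCR with reporter-specific primers → 6-FAM primer extension → HpaI cut → CE. Bidirectional fit vs DMSO.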

[9] = ATG_NF_kB_CIS: Attagene CIS-FACTORIAL HepG2 Assay for human Nuclear Factor Kappa B (NF-kB) (AID 2282991); conditions: HepG2 Attagene cis-factorial NF-kB reporter mRNA; actives raise or lower the signal
Method in brief: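 Transient MRTU transfection of human HepG2 liver cells → 24 h chemical exposure → total RNA, oligo(dT) RT → PCR, 6-FAM primer extension, HpaI digest 2 h 37 C → CE fragment analysis. Bidirectional fitting, DMSO negative control.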

[10] = ATG_Oct_MLP_CIS: Attagene CIS-FACTORIAL HepG2 Assay for human Octamer-Binding Transcription Factor (Oct) (AID 2282993); conditions: HepG2 Attagene cis-factorial Oct reporter, mRNA; actives raise or lower the signal
Method in brief: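 HepG2, transient MRTU transfection, cis promoter elements; 24 h dosing; RT-PCR/CE fluorescence read-out of reporter mRNA; fit both directions vs DMSO.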

[11] = TOX21_p53_BLA_p2_viability: Viability Assessment in the Tox21 HCT-116 p53 Agonism Beta-lactamase Assay, Phase 2 (AID 2283591; active = hit-call score of the fitted dose curve at least 0.9, where 1 is the maximum;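 note: actives lower the ATP signal meaning cytotoxicity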)
Method in brief: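 Cytotoxicity readout: CellTiter-Glo ATP luminescence, 30 min at room temperature, after the beta-lactamase read. Cells were HCT116 exposed 16 h at 37C to compounds pin-transferred at 217-fold dilution from DMSO stocks.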

[12] = target: Cellular tumor antigen p53 (Homo sapiens) (UniProt P04637); test: TOX21_p53_BLA_p2_ratio: Tox21 HCT-116 p53 Agonism Beta-lactamase Assay, Ratio, Phase 2 (AID 2283592; active = hit-call score of the fitted dose curve at least 0.9, where 1 is the maximum)
Chain of Cellular tumor antigen p53 (Homo sapiens) (P04637 whole entry, looked up): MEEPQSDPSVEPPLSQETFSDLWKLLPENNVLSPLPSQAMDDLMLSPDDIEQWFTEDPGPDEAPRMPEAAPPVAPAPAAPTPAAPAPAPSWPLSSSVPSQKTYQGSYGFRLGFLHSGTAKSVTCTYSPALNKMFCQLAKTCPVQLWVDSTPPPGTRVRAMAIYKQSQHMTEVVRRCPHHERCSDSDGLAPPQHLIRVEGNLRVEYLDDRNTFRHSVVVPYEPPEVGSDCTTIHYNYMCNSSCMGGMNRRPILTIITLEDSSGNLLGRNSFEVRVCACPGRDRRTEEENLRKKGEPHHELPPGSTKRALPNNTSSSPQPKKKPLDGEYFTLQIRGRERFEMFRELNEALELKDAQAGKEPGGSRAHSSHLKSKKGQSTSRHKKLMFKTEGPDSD
Method in brief: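 Readout: blue/green (460/530 nm) FRET emission ratio after 2 h CCF4-AM loading at room temperature, excitation 405 nm. HCT116 p53 bla cells, 16 h compound exposure at 37C, 5% CO2; agonist direction fitted against DMSO baseline.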

[13] = target: Cellular tumor antigen p53 (Homo sapiens) (UniProt P04637); test: TOX21_p53_BLA_p5_ratio: Tox21 HCT-116 p53 Agonism Beta-lactamase Assay, Ratio, Phase 5 (AID 2283599; active = hit-call score of the fitted dose curve at least 0.9, where 1 is the maximum)
Method in brief: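 Beta-lactamase reporter ratio (blue 460 nm over green 530 nm, 405 nm excitation) after 2 h CCF4-AM loading, in HCT-116 cells exposed 16 h at 37 C to compounds pinned at 217-fold dilution. Increases relative to DMSO baseline scored.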

[14] = TOX21_p53_BLA_p5_viability: Viability Assessment in the Tox21 HCT-116 p53 Agonism Beta-lactamase Assay, Phase 5 (AID 2283600; active = hit-call score of the fitted dose curve at least 0.9, where 1 is the maximum)
Method in brief: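 ATP luminescence (CellTiter-Glo, 30 min, RT) served as the viability read-out, with loss of signal indicating cytotoxicity. Compounds in DMSO were pinned at a 217-fold dilution onto 4000 cells/well and incubated 16 h, 37C.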

[15] = target: Cellular tumor antigen p53 (Homo sapiens) (UniProt P04637); test: TOX21_p53_BLA_p4_ratio: Tox21 HCT-116 p53 Agonism Beta-lactamase Assay, Ratio, Phase 4 (AID 2283601; active = hit-call score of the fitted dose curve at least 0.9, where 1 is the maximum)
Method in brief: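 Signal is the blue/green (460nm/530nm) ratio of cleaved versus uncleaved CCF4-AM substrate, read after 2 h substrate loading. Cells were HCT116 carrying the p53-responsive beta-lactamase reporter, dosed 16 h at 37C, 5% CO2; CellTiter-Glo measured in parallel.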

[16] = ATG_PBREM_CIS: Attagene CIS-FACTORIAL HepG2 Assay for human Phenobarbital-responsive Enhancer Module (PBREM) (AID 2282955); conditions: HepG2 PBREM cis-reporter, Attagene multiplexed transcription; actives raise or lower the signal
Method in brief: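 Endogenous transcription factors in human liver HepG2 cells drive a PBREM cis-element reporter, whose transcript level after 24 h treatment is quantified by RT-PCR with capillary electrophoresis; activity fitted in both directions against DMSO.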

[17] = ATG_TCF_b_cat_CIS: Attagene CIS-FACTORIAL HepG2 Assay for human T-Cell-Factor with beta-catenin (TCF/b-cat) (AID 2282965); conditions: HepG2 TCF/beta-catenin cis-reporter transcription, actives raise or lower the signal
Method in brief: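 Endogenous TCF/LEF activity read as reporter transcript level via RT-PCR and capillary electrophoresis fluorescence in transfected HepG2, 24 h exposure; gain or loss of signal fitted against DMSO controls.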

[18] = target: human Retinoid X Receptor beta (RXRb), RXRB (gene 6257) (UniProt P28702); test: ATG_RXRb_TRANS: Attagene TRANS-FACTORIAL HepG2 Assay for human Retinoid X Receptor beta (RXRb) (AID 2283013; active = hit-call score of the fitted dose curve at least 0.9, where 1 is the maximum)
Chain of human Retinoid X Receptor beta (RXRb), RXRB (gene 6257) (P28702 whole entry, looked up, the tested form may be a part): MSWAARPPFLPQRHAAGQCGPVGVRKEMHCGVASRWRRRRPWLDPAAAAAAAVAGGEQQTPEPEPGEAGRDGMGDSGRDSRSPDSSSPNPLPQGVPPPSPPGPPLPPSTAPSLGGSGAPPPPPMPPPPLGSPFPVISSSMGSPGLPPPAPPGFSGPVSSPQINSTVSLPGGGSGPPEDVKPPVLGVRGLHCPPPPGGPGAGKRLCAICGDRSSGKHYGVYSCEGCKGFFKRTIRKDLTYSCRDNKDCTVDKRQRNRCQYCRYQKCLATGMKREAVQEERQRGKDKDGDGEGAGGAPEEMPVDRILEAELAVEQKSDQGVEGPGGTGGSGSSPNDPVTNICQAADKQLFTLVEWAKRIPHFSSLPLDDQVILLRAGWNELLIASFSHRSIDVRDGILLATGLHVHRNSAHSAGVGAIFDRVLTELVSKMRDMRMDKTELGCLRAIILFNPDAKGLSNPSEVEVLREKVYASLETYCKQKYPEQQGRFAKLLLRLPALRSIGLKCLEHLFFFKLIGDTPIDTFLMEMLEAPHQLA
Method in brief: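 After a 24 h incubation with test chemical, transfected HepG2 cells carrying NR-Gal4 fusions and GAL4-UAS reporter transcription units yield RNA whose reporter cDNA is FAM-labelled, HpaI-cut and sized by capillary electrophoresis; increases over DMSO are scored.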

[19] = target: X-box-binding protein 1 (Homo sapiens) (UniProt P17861); test: ATG_Xbp1_CIS: Attagene CIS-FACTORIAL HepG2 Assay for human X-box Binding Protein 1 (XBP1) (AID 2282972); conditions: HepG2 XBP1 cis-element reporter, Attagene multiplex; actives raise or lower the signal
Chain of X-box-binding protein 1 (Homo sapiens) (P17861 whole entry, looked up): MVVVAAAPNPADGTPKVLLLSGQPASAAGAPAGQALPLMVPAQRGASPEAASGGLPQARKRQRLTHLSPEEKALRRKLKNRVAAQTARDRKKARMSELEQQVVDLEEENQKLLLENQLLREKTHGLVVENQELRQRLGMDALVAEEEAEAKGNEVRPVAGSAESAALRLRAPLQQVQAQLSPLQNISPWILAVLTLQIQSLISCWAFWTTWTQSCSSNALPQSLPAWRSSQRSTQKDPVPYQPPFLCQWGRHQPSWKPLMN
Method in brief: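 Reporter transcripts were quantified by RT-PCR with fluorescent primer extension and capillary electrophoresis after 24 h chemical exposure. Cells: transiently transfected HepG2 carrying cis-regulated reporter constructs; data fitted bidirectionally relative to DMSO.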

[20] = target: Cellular tumor antigen p53 (Homo sapiens) (UniProt P04637); test: TOX21_p53_BLA_p3_ratio: Tox21 HCT-116 p53 Agonism Beta-lactamase Assay, Ratio, Phase 3 (AID 2283596; active = hit-call score of the fitted dose curve at least 0.9, where 1 is the maximum)
Method in brief: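 Cells were seeded at 4000/well, rested 5 h at 37C, then dosed with DMSO compound solutions (217-fold dilution) for 16 h. CCF4-AM substrate was loaded for 2 h at room temperature, and the 460/530 nm emission ratio was fitted for gain of signal versus DMSO.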

Measured: AC50

C=C(C)C(=O)OCCCCCC
not listed: [16] | [17] | [18] | [19] | [20]
inactive: all other assays above

CCCC(=O)OC/C=C(\C)CCC=C(C)C
not listed: [10] | [11] | [12] | [13] | [14] | [15] | [19] | [20]
inactive: all other assays above

CO[Si](CCCNCCN)(OC)OC
inactive: [1] | [2] | [17] | [19] | [5] | [6] | [10]

CC(C)CC(=O)CC(C)CC(C)C (stereo unspecified)
not listed: [5] | [8] | [10] | [17]
inactive: all other assays above

COC(=O)[C@]1(C)CCC[C@@]2(C)[C@H]1CC=C1C=C(C(C)C)CC[C@@H]12
not listed: [4] | [5] | [7] | [13] | [14] | [15] | [19]
inactive: all other assays above

COC(=O)/C=C\C(=O)OC
active: [3] 128 µM
not listed: [4] | [6] | [9] | [11] | [17] | [20]
inactive: all other assays above

O=C(Oc1ccccc1)c1ccccc1
inactive: [1] | [2] | [16] | [17] | [19] | [5] | [9] | [10] | [18]

Cc1ccnc(N)c1
not listed: [5] | [12] | [14] | [15] | [20]
inactive: all other assays above

CC(=O)CCc1ccccc1
not listed: [3] | [5] | [6] | [11] | [17] | [18] | [19]
inactive: all other assays above

CCCOCCC
not listed: [2] | [6] | [14] | [17] | [20]
inactive: all other assays above

CCc1cc(C(N)=S)ccn1
not listed: [4] | [6] | [16]
inactive: all other assays above
